Screen size: about 5,500 compounds; about 2,000 (36%) were called active. Inconclusive results (about 18%) are left out. Some of the results follow. A number with no mark means an inactive call. Cut-off read from the data, not from the text of the source: active = normalized growth mostly below about 0.91 (no sharp cut-off); inconclusive = no clear call, values can overlap the other calls; inactive = mostly above about 0.92.

2 compounds from PubChem BioAssay AID1159580 (chemical genetic matrix, 2015) can be followed below.

A short description of this experiment: chemical genetic growth profiling, strain panel (AID 1159580).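 Note: tested at 20 µM; growth read once vehicle control cultures reached saturation at 30 °C; 1 = growth at the plate median or of vehicle wells.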 The conditions noted are these: S. cerevisiae deletion strains, growth OD.
[1] abbreviates: locus YAL013W, strain DEP1, stronger effect = lower value.
The mark [2] stands for this setting: locus YAL040C, strain CLN3, stronger effect = lower value.
The mark [3] stands for this setting: locus YCL061C, strain MRC1 (second series), stronger effect = lower value.
The mark [4] stands for this setting: locus YDR363W, strain ESC2, stronger effect = lower value.
Setting [5] is: locus YER002W, strain NOP16, stronger effect = lower value.
[6] abbreviates: locus YGR078C, strain PAC10, stronger effect = lower value.
Where [7] appears, read: locus YMR307W, strain GAS1, stronger effect = lower value.
[8] abbreviates: locus YNL175C, strain NOP13, stronger effect = lower value.
Where [9] appears, read: locus YNL197C, strain WHI3, stronger effect = lower value.
Setting [10] is: locus YNL224C, strain SQS1, stronger effect = lower value.
The mark [11] stands for this setting: locus YOR083W, strain WHI5 (second series), stronger effect = lower value.
The mark [12] stands for this setting: locus YPL055C, strain LGE1, stronger effect = lower value.
The mark [13] stands for this setting: locus YPL241C, strain CIN2, stronger effect = lower value.

With `CCCCCCCCCCCCC/C=C/[C@@H](O)[C@@H](N)CO`, the normalized growth was 0.877 (active) under setting [1]; 0.984 under setting [2]; 0.925 (active) under setting [3]; 0.848 (active) (locus YDR150W, strain NUM1, stronger effect = lower value); 0.929 under setting [4]; 1.02 under setting [5]. Besides, the normalized growth is, setting by setting: under setting [6], 1.01; (locus YGR229C, strain SMI1, stronger effect = lower value) 0.172 (active); (locus YJR075W, strain HOC1, stronger effect = lower value) 0.644 (active); under setting [7], 1.02; (locus YNL153C, strain GIM3, stronger effect = lower value) 0.844; under setting [8], 1.19 [resistant] (active). Besides, the normalized growth reads like this: under setting [9], 1.1; under setting [10], 1.06; under setting [11], 1.11; under setting [12], 0.757 (active); under setting [13], 0.926 (active).
On to `CCCCCCCCCCCCCCC[C@H](O)[C@H](N)CO`, for which the normalized growth runs as follows: under setting [1], 0.976; under setting [2], 1.05; under setting [3], 0.987; under setting [4], 0.99; under setting [5], 1.03; under setting [6], 1.01. The normalized growth is 1.01 under setting [7]; 0.222 (active) (locus YNL128W, strain TEP1, stronger effect = lower value); 0.643 (active) under setting [8]; 1.12 [resistant] (active) under setting [9]; 0.928 under setting [10]; 0.811 (active) under setting [11]. The normalized growth under setting [12] is 1.02 and the normalized growth under setting [13] was 0.998.
